This passage reports Potency and outcome results from PubChem BioAssay (NCATS).

Assay [1] can be described thus: Confirmatory screen GU Rhodamine qHTS for Zika virus inhibitors qHTS (AID 1347157). Further: nearly all actives have a fitted effect of over 70% in size. The essentials: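 In dose–response format, inhibition of unlinked protease (25 nM) was measured with 1.5 microM bis-peptide Rhodamine110 substrate. Aprotinin served as the intraplate control.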
The nature of assay [2]: Confirmatory screen NINDS Rhodamine qHTS for Zika virus inhibitors (AID 1347161).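 Further: purified Zika NS2B-NS3 protease with linked NS2B cofactor domain and Rhodamine110 peptide substrate; series mostly up to about 110 µM; nearly all actives have a fitted effect of over 60% in size.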 The essentials:
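Percent inhibition, normalized to uninhibited and enzyme-free controls, is fitted to a 4-parameter Hill equation. Fluorescence change comes from a 15-min cleavage of 1.5 microM bis-peptide Rhodamine110 substrate by 25 nM linked NS2B-NS3 at room temperature.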

The nature of assay [3]: Tertiary RLuc qRT-PCR qHTS assay for Zika virus inhibitors (AID 1347169). Further: top concentration of the series differs between compounds; nearly all actives have a fitted effect of over 55% in size. The essentials:
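Vero cells (1,000 per well) plated overnight at 37 degrees C, treated with compound in DMSO, then infected with recombinant ZIKV-RLuc (Cambodian) at MOI 1-2 for 48-72 hrs. Live-cell Renilla luciferase substrate added; luminescence read after 1-1.5 hrs.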

Assay [4] in a line: ZIKV-mCherry secondary qHTS for Zika virus inhibitors (AID 1347158). Further: top concentration of the series differs between compounds. The essentials: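 Vero cells (5,000/well) were given compound, then infected with ZIKV-mCherry at MOI 1 for 48–72 h at 37 °C. After PFA fixation and Hoechst staining, imaging gave percent mCherry-positive cells. The positivity threshold was RFU above 450, 3 SD over negative controls.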
The subject of assay [5] is Zika virus NS2B-NS3 protease (linked construct). Put plainly: 384 well plate NINDS Rhodamine confirmatory qHTS for Zika virus inhibitors (AID 1347164).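 Further: fluorescence from protease cleavage of Ac-LKRR-rhodamine 110 substrate; nearly all actives have a fitted effect of over 65% in size.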 Further: potency means the concentration at half of the fitted maximal effect. The essentials: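 Linked protease at a final 5 nM, 30 nM or 60 nM was preincubated ~15 min with compounds, then given 10 microM Ac-LKRR-Rhodamine 110. Fluorescence (ex 485/em 538 nm) after 25 min in the dark at room temperature.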

The nature of assay [6]: OV-KATE Cancer Cell Toxicity qHTS against the NCATS CANVASS Library (AID 1347345). The essentials: (§1)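 Cells were seeded at 1000 per well, allowed 4 h at 37 degrees C/5% CO2, then pin-treated with an 11-point compound series. After 72 h, viability was read as CellTiter-Glo luminescence following 15min at room temperature.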
A short description of assay [7]: HPAF-II 24hr Apoptosis Induction qHTS against the NCATS CANVASS Library (AID 1347356). The essentials:
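HPAF-II cells (500/well) exposed to compounds in 11-point series for 24 h at 37 degrees C; caspase-3/7 activity read by Caspase-Glo luminescence after 15 min at room temperature. Doxorubicin titration as control.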

Assay [8] is described as follows: qHTS for ATAD5 Agonist screened against the NCATS CANVASS Library (AID 1347367).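 Further: luciferase reporter driven by ATAD5 which rises upon DNA damage.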 The essentials: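 HEK293T cells stably carrying an ATAD5-controlled luciferase reporter (2000 cells/well) attached for 5 hr, then received compounds in an 11-point series for 16hr at 37C. Luminescence was read after a 30 min room-temperature reagent step.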
Assay [9] is described as follows: G06 Cancer Cell Toxicity qHTS against the NCATS CANVASS Library (AID 1347368). Further: nearly all actives have a fitted effect of over 60% in size. The essentials:
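G06 dog glioma cells, 500 per well, exposed 72 hr at 37C, 5% CO2 to compounds in an 11-point series. Cytotoxicity read as ATP content by CellTiterGlo luminescence.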

In assay [10] the target is Nuclear receptor subfamily 1 group I member 3 (Homo sapiens) (UniProt Q14994). Put plainly: qHTS for Constitutive Androstane Receptor (CAR) Agonist screened against the NCATS CANVASS Library (AID 1347373).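 Further: every well also contained 1.5 µM PK11195 alongside the test compound.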 The essentials: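 HepG2 cells stably carrying hCAR and a CYP2B6-2.2kb luciferase reporter, treated 24hr at 37C with compounds plus 1.5uM PK11195; activation by ONE-Glo luminescence, viability by CellTiter-Fluor.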
Nuclear receptor subfamily 1 group I member 3 (Homo sapiens), sequence (Q14994 whole entry, looked up): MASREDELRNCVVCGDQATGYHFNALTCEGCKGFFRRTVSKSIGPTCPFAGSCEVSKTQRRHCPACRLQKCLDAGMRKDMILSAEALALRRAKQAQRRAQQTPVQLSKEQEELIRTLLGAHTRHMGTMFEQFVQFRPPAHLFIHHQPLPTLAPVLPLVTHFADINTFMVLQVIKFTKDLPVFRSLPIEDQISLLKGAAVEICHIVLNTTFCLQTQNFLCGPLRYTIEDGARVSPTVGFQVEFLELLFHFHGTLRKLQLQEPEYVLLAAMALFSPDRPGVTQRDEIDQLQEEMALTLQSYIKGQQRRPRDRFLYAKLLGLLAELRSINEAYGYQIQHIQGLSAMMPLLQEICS

Assay [11] can be described thus: qHTS assay for small molecule disruptors of mitochondrial membrane potential screened against the NCATS CANVASS Library (AID 1347389). Further: series mostly up to about 46 µM; nearly all actives have a fitted effect of over 60% in size. The essentials:
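HepG2 cells (2,000/well) plated overnight, then exposed to compounds in 11-point qHTS series for 1 h at 37C before 30 min Mito-MPS dye; depolarization read as fall in red aggregate (590 nm) to green monomer (535 nm) fluorescence.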

Assay [12] is described as follows: qHTS for activators of Nrf2/ARE signaling pathway screened against the NCATS CANVASS Library (AID 1347391). Further: nearly all actives have a fitted effect of over 60% in size. The essentials:
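ARE-bla HepG2 beta-lactamase reporter cells exposed to compounds for 16 h at 37C; CCF4 substrate 2 h, fluorescence at ex 405 nm, em 460/530 nm. Viability by CellTiter-Glo luminescence.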

In assay [13] the test system is Zika virus NS2B-NS3 protease (unlinked complex). Put plainly: Primary screen GU Rhodamine qHTS for Zika virus inhibitors: Unlinked NS2B-NS3 protease assay (AID 1347159). Further: nearly all actives have a fitted effect of over 60% in size. The essentials: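 A qHTS format was used, with compound concentrations ranging up to 114 microM. Each compound was preincubated with 25 nM NS2B-NS3 protease, and the substrate was then added at 1.5 microM. Curves were fitted with a 4-parameter Hill model.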

The target in assay [14] is Phospholipid hydroperoxide glutathione peroxidase GPX4 (Homo sapiens) (UniProt P36969). Put plainly: Primary qHTS Assay for Inhibitors of Recombinant Selenoprotein Glutathione Peroxidase 4 (GPX4) (AID 1845192). Further: series mostly up to about 50 µM; nearly all actives have a fitted effect of over 65% in size. To be noted: outcome: dose series up to 50 µM unless noted. The essentials: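 NADPH consumption, followed by fluorescence at 340/450 nm between 0 and 15 min, reports GPX4 activity via coupled glutathione reductase (100 nM). Enzyme 200 nM was pre-exposed to compound 30 min; 0.5 mM cumene hydroperoxide and 1 mM GSH served as substrates.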
Phospholipid hydroperoxide glutathione peroxidase GPX4 (Homo sapiens), sequence (P36969 whole entry, looked up): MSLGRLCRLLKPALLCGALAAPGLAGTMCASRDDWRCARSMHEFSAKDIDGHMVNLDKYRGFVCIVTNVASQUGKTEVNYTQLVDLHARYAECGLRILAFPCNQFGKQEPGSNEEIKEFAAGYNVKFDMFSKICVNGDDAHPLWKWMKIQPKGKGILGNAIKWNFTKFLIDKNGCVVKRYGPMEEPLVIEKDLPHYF

Assay [15] has as its target Luciferin 4-monooxygenase (Photinus pyralis) (UniProt P08659). The assay is described as follows: Primary firefly luciferase (FLuc) qHTS assay for identification of artifact compounds. (AID 1845220). Further: nearly all actives have a fitted effect of over 60% in size. The essentials:
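Cell-free, 1536-well qHTS. Buffer pH 7.6 with 0.01% Tween-20 and 0.05% BSA; 10 uM D-luciferin, 10 uM ATP; 10 nM P. pyralis luciferase; luminescence after 5 min.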

The nature of assay [16]: Primary fluorescence-based thiol-reactive (MSTI) qHTS assay for identification of artifact compounds. (AID 1845221).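 Further: series mostly up to about 54 µM; thiol-reactive compounds lower the probe fluorescence signal; nearly all actives have a fitted effect of over 65% in size.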 The essentials: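 Curve-fitted percent inhibition (4-parameter Hill) derived from fluorescence, Ex 525/Em 598 nm, scaled with Acetyl-MSTI and MSTI; 1 h incubation at room temperature.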
Assay [17] can be described thus: Panc-1005 Cancer Cell Toxicity qHTS against the NCATS CANVASS Library (AID 1347349). The essentials: as §1
Assay [18] is described as follows: qHTS for Antimalaria activity screened against the NCATS CANVASS Library (AID 1347380).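 Further: Plasmodium falciparum strain Dd2 asexual parasites grown in red blood cells; series mostly up to about 29 µM; nearly all actives have a fitted effect of over 40% in size.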 The essentials: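 Red blood cells infected with P. falciparum Dd2 (2.5% hematocrit final, 0.3% parasitemia) were exposed to compounds in an 11-point qHTS series for 72 hr at 37C under 5% O2 and 5% CO2. Lysis buffer with SYBR Green was then added for 18 hr, and fluorescence was read at 485/535 nm.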

Records with an inconclusive call do not appear. Active and inactive are the calls of the source. The call rests on the fitted dose curve; in most records, active means well fitted curve in the direction sought with a large enough effect; inconclusive means small, poorly fitted or top-dose-only effect, or another doubt; inactive means no such curve, though single readings can be large; an effect the other way counts as inactive or inconclusive.

As for `CC(C)c1nn2c(=O)cc(COC(=O)c3cccc(NC(=O)c4ccccc4F)c3)nc2s1`, the Potency result in assay [1], in assay [2] and in assay [3] was “inactive” in each case.
`COc1ccc(S(=O)(=O)c2c(Nc3ccc(C)cc3)sc(C(=O)c3ccc4c(c3)OCO4)c2N)cc1`: the Potency entry in assay [1], in assay [2] and in assay [3] was “inactive” in each case.
Regarding `CCOC(=O)c1c(-c2ccccc2)csc1NC(=O)c1cc(-c2ccc(Cl)cc2)on1`, the Potency entry in [1], in [2] and in [3] was “inactive” throughout.
For the compound `CCCCc1nn2c(=O)cc(COC(=O)c3ccc(NC(=O)c4cccs4)cc3)nc2s1`, the Potency result in assay [1], in assay [2] and in assay [3] was “inactive” in each case.
For `COc1ccc(OC)c(Nc2sc(C(=O)c3ccccc3)c(N)c2S(=O)(=O)c2ccccc2)c1`, the Potency result in assay [1], in [2] and in assay [3] was “inactive” each time.
As for `CC(C)c1nn2c(=O)cc(COC(=O)c3ccccc3NC(=O)c3cccc(Cl)c3)nc2s1`, the Potency result in assay [1], in assay [2] and in [3] was “inactive” each time.
With `O=C(CNC(=O)c1ccc(Cl)cc1)OCc1cc(=O)n2nc(C3CCCCC3)sc2n1`, the Potency result in [1], in [2] and in assay [3] was “inactive” each time.
Take `CCCCOC(=O)c1ccc(NC(=O)c2ccc3c(c2)CCN3S(=O)(=O)c2ccccc2)cc1`: the Potency entry in assay [1], in assay [2] and in [3] was “inactive” each time.
Take `O=C(OCc1cc(=O)n2nc(C3CC3)sc2n1)c1ccc(NC(=O)c2ccccc2F)cc1`: the Potency result in [4], in assay [5] and in [3] was “inactive” in each case.
On to `C1=C2CCCN[C@@H]2[C@@H]2CCN3CCCC[C@@H]3[C@H](C1)C2`, for which the Potency result in assay [6], in [8], in [9], in assay [11] and in assay [12] was “inactive” each time. Also, the compound was called inactive in [7] and in assay [10].
Consider `C/C=C/C[C@@H](C)[C@@H](O)[C@H]1C(=O)N[C@@H](CC)C(=O)N(C)CC(=O)N(C)[C@@H](CC(C)C)C(=O)N[C@@H](C(C)C)C(=O)N(C)[C@@H](CC(C)C)C(=O)N[C@@H](C)C(=O)N[C@H](C)C(=O)N(C)[C@@H](CC(C)C)C(=O)N(C)[C@@H](CC(C)C)C(=O)N(C)[C@H](C(C)C)C(=O)N1C`, for which the Potency entry in assay [13], in [14], in assay [15] and in [16] was “inactive” throughout.
As for `COc1cc(/C=C2/C(=O)N(c3ccc(O)cc3C(=O)O)[C@H](c3ccc(O)c(OC)c3)C2C(=O)Nc2ccc(O)cc2C(=O)O)ccc1O` (some centres undefined), the Potency entry in assay [6], in assay [17], in [8], in assay [9], in assay [11] and in assay [12] was “inactive” each time. In addition, the outcome in assay [7] was inactive.
On to `O=C(NCc1ccccc1Cl)c1ccc2c(O)c(S(=O)(=O)c3ccccc3)c(=O)[nH]c2c1`, for which the Potency result in [4] and in assay [3] was “inactive” in each case. For the same compound, the Potency in assay [5] was 50.1 µM (active).
Consider `Cc1cc(O)cc2oc(C[C@H](C)O)cc(=O)c12`, for which the Potency result in assay [6], in assay [17], in assay [18], in [11] and in assay [12] was “inactive” throughout. In addition, the compound was called inactive in assay [7].
